Measured values as given in the supplement of paper PMC13380429.

System: Vero E6 infected with SARS-CoV-2
Assay: inhibition of SARS-CoV-2 cytopathic effect; higher = more antiviral protection, active = above 15
Conditions: 48 h

Measured: inhibition of SARS-CoV-2 cytopathic effect

O=C(O)c1cc(/N=N/c2ccc(O)c(C(=O)O)c2)ccc1O [olsalazine]
inactive: 1 nM 1.15% | 8.33 nM 2.03% | 100 nM 0.75% | 833.33 nM 2.78% | 10000 nM 1.21%

O=C(Nc1nc(-c2cc(Cl)cs2)c(N2CCN(C3CCCCC3)CC2)s1)c1cnc(N2CCC(C(=O)O)CC2)c(Cl)c1 [avatrombopag]
inactive: 1 nM 2.06% | 8.33 nM 0.14% | 100 nM 0.09% | 833.33 nM -3.82% | 10000 nM -0.97%

Cc1cc(NC(=O)NCCN2CCC(O)(Cc3ccccc3)CC2)c2ccccc2n1 [palosuran]
inactive: 1 nM -0.45% | 8.33 nM 0.24% | 100 nM 0.95% | 833.33 nM 2.2% | 10000 nM 1.86%

NNC(=O)CN1C(=O)CN=C(c2ccccc2)c2cc(Br)ccc21 [gidazepam]
inactive: 1 nM 0.8% | 8.33 nM 2.74% | 100 nM 1.83% | 833.33 nM 2.01% | 10000 nM 3.71%

O=C(O)C[C@H](O)C(=O)O [malic-acid]
inactive: 1 nM -0.21% | 8.33 nM -2.53% | 100 nM -1.2% | 833.33 nM 3.51% | 10000 nM 1.76%

CCCCC(=O)OCC(=O)[C@]1(O)Cc2c(O)c3c(c(O)c2[C@@H](O[C@H]2C[C@H](NC(=O)C(F)(F)F)[C@H](O)[C@H](C)O2)C1)C(=O)c1c(OC)cccc1C3=O [valrubicin]
inactive: 1 nM -0.61% | 8.33 nM 0.16% | 100 nM -0.18% | 833.33 nM 0.06% | 10000 nM -1.25%
